Assay results reported in PubChem BioAssay AID1259415 (National Center for Advancing Translational Sciences (NCATS), 2018).
Among all 410,000 compounds or so, about 18,000 (4.4%) were called active. Inconclusive results (about 7%) are left out. No stated cut-off is given here; in the data, active means activity change below about -60%; inconclusive means no clear call, values can overlap the other calls; inactive means above about -39%. What follows is part of a selection rich in actives, with near analogues and random picks from the rest.
On the % scale 0 is the no-effect control and ±100 the full control effect.

Test: qHTS Assay for inhibitors of the human cytomegalovirus (HCMV)
Conditions: HFF cells, HCMV-luciferase reporter, 72 h; at 57.5 µM; hits give low values
Procedure, shortened: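 Two-dose cell screen: HFF monolayers treated with compounds and infected with luciferase-expressing HCMV at 1 PFU/cell, 72 h at 37C, then lysed for luciferase measurement.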
With `O=C(Nc1c[nH]c(=O)[nH]c1=O)OCc1ccccc1` the activity change, negative = inhibition was 46% (inactive).
With `Cc1nc2ccccc2c2oc(C(=O)NCCCN3CCC(C)CC3)cc12` the activity change, negative = inhibition was 52.7% (inactive).
With `O=C(CCNc1n[nH]c(=O)[nH]c1=O)N/N=C\c1ccc(Br)cc1` the activity change, negative = inhibition was 0% (inactive).
In the case of `COc1ccccc1Cc1c(-c2ccc(Cl)cc2)nc2ccc(Cl)cn12`, the activity change, negative = inhibition was 13.1% (inactive).
For `Cc1ccc(-c2cc(C(=O)Oc3ccccc3Cl)no2)cc1C`, the activity change, negative = inhibition was 81.2% (inactive).
With `OC(CNCC1CCCO1)Cn1c2ccc(Br)cc2c2cc(Br)ccc21` (configuration not stated) the activity change, negative = inhibition was 2.12% (inactive).
For `Cn1nc(-c2ccccc2)c2cc([N+](=O)[O-])ccc21`, the activity change, negative = inhibition was -91.8% (active).
With `COc1ccc(CCNc2nc(-c3ccc(F)cc3)cc(C(F)(F)F)n2)cc1OC` the activity change, negative = inhibition was -24.7% (inactive).
For `CCCCn1c(CNC(=O)C23CC4CC(CC(C4)C2)C3)nnc1SCC(=O)Nc1ccc(C)cc1`, the activity change, negative = inhibition was 13.3% (inactive).
For `COc1ccc(CCNC(=O)CCCn2c(=O)c3ccccc3n(Cc3ccc(C)cc3)c2=O)cc1OC`, the activity change, negative = inhibition was 8.21% (inactive).
With `O=C(Nc1cccc([N+](=O)[O-])c1)N1CCc2ccccc2C1` the activity change, negative = inhibition was -65.7% (active).
For `Cc1ccc(NC(=O)Cn2nnc3sc4c(c3c2=O)CCC(C)C4)cc1` (configuration not stated), the activity change, negative = inhibition was -19.7% (inactive).
With `Cc1cc(C)nc(NC(=O)Nc2ccccc2C(F)(F)F)n1` the activity change, negative = inhibition was -62.1% (active).
For `Cc1cccc(C)c1NC(=O)C1CCCN1C(=O)OC(C)(C)C` (configuration not stated), the activity change, negative = inhibition was -2.93% (inactive).
For `Cn1sc(=O)c2cc(S(=O)(=O)NC3CC3)ccc21`, the activity change, negative = inhibition was -82.6% (active).
In the case of `COc1cccc2c1cc1c(=O)n(CC(=O)N3CCN(c4cccc(Cl)c4)CC3)nc(C)n12`, the activity change, negative = inhibition was 50.4% (inactive).
With `O=C(c1cccc(-n2cccc2)c1)N1CCN(S(=O)(=O)c2ccc(F)cc2)CC1` the activity change, negative = inhibition was -6.27% (inactive).
With `CC1(C(=O)NCC2CCOCC2)Cc2c(-c3cccc(C(N)=O)c3)ccnc2O1` (configuration not stated) the activity change, negative = inhibition was 28.9% (inactive).
For `CC(C)CCn1c(=O)c2c(nc3n2CCCN3Cc2ccccc2)n(C)c1=O`, the activity change, negative = inhibition was -22.4% (inactive).
For `CC1CN(C(=S)Nc2ccc(S(N)(=O)=O)cc2)CC(C)O1` (configuration not stated), the activity change, negative = inhibition was 70.7% (inactive).
For `Cc1ccc(S(=O)(=O)N(C)C)cc1NC(=O)COC(=O)/C=C/c1cccs1`, the activity change, negative = inhibition was -32.1% (inactive).
With `CN(C)Cc1c(O)ccc2c(=O)c(-c3ccccc3Cl)coc12` the activity change, negative = inhibition was 14.6% (inactive).
With `CCCC(=O)N1CCN(c2nc3c(OC)ccc(C)c3s2)CC1` the activity change, negative = inhibition was 0.538% (inactive).
In the case of `Cc1oc2ncnc(N3CCOCC3)c2c1C(=O)NCCc1ccccc1`, the activity change, negative = inhibition was -27.7% (inactive).
For `CC(C)C(=O)Nc1nnc(SCC(=O)N2C(C)CCCC2C)s1` (configuration not stated), the activity change, negative = inhibition was -28.8% (inactive).
For `CCC1CCCCN1CCCNC(=O)c1cc2c(Cl)nc3ccccc3c2s1` (configuration not stated), the activity change, negative = inhibition was -99.5% (active).
In the case of `CCOc1ccc(NC(=O)CCc2c(C)nn(-c3ccc(N4CCCC4)nn3)c2C)cc1`, the activity change, negative = inhibition was -23.2% (inactive).
